This note sets out measurements from PubChem BioAssay (NCATS).

Each structure is given as a SMILES string. Results filed as inconclusive are left out. A call without a number means that no potency is given here. Active and inactive are the calls of the source. The call rests on the fitted dose curve; in most records, active means well fitted curve in the direction sought with a large enough effect; inconclusive means small, poorly fitted or top-dose-only effect, or another doubt; inactive means no such curve, though single readings can be large; an effect the other way counts as inactive or inconclusive.

The target of assay [1] is ATP-dependent 6-phosphofructokinase (Trypanosoma brucei brucei) (UniProt O15648). Put plainly: qHTS Assay to Find Inhibitors of T. brucei phosphofructokinase: hit validation (AID 492961).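 Further: luminescence reports ADP formed as PFK phosphorylates fructose-6-phosphate with ATP; series mostly up to about 51 µM.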 Put shortly:
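Reaction: 0.1 M triethanolamine pH 8.0, 5 mM MgCl2, F6P 0.5 mM, ATP 0.1 mM, PFK 1.25 nM, 45 min RT. Read-out: ADP-Glo luminescence. Analysis: concentration-response fits, classed by r2 and efficacy.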

Assay [2] addresses Ubiquitin carboxyl-terminal hydrolase 1 (Homo sapiens) (UniProt O94782). As to the kind of experiment: Inhibitors of USP1/UAF1: Pilot qHTS (AID 504865).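 Further: rhodamine fluorescence freed from ubiquitin-rhodamine substrate followed over time; top concentration of the series differs between compounds; nearly all actives have a fitted effect of over 35% in size.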 In outline:
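Enzyme-free wells gave the negative control, while test wells held 1nM USP1/UAF1 preincubated with compound for 15 min at room temperature. Ub-Rho at 150nM final started the reaction, and fluorescence at 480/540 nm was recorded kinetically.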

ATP-dependent 6-phosphofructokinase (Trypanosoma brucei brucei), sequence (O15648 whole entry, looked up): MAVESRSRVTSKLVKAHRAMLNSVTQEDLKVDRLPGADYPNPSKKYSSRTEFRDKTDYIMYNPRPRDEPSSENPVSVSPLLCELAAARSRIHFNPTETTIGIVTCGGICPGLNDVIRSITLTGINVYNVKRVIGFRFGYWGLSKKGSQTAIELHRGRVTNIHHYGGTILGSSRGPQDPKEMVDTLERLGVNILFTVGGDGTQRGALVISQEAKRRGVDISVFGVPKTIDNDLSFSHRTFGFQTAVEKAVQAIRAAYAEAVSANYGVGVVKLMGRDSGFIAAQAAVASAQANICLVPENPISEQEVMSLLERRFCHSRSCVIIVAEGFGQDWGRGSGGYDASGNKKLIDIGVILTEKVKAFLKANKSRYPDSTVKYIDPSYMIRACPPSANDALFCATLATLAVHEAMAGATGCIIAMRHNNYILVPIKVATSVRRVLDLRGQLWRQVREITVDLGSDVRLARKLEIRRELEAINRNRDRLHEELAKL
Ubiquitin carboxyl-terminal hydrolase 1 (Homo sapiens), sequence (O94782 whole entry, looked up): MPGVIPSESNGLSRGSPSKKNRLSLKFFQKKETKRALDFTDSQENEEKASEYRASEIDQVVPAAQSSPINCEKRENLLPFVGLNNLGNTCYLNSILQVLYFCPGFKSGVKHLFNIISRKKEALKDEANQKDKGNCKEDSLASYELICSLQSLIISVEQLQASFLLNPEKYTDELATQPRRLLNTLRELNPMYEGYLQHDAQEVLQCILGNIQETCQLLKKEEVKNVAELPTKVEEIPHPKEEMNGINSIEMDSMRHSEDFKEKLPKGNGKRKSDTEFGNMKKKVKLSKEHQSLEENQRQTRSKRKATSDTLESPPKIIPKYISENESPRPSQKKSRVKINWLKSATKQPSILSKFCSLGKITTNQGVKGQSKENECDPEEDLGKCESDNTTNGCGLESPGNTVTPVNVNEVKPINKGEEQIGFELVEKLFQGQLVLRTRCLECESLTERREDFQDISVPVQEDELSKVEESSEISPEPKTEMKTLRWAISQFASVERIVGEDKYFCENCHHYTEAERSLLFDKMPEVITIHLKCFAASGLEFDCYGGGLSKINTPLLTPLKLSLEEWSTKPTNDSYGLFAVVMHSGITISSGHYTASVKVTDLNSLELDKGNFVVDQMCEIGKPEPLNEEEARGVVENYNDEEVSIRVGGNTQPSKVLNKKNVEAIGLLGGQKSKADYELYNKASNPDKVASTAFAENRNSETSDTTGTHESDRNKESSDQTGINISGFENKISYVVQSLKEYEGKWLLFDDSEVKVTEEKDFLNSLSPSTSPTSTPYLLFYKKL

As to `c1ccc2[nH]ccc2c1`, the call in assay [1] was inactive. Also, in assay [2], the Potency entry is “inactive”.
For the compound `O=c1[nH]c2cc(C(F)(F)F)c(N3CCOCC3)cc2n(CP(=O)(O)O)c1=O`, the outcome in assay [1] was inactive. In addition, the Potency entry in assay [2] was “inactive”.
Regarding `CC(=O)OC[C@H]1O[C@@](COC(C)=O)(O[C@H]2O[C@H](COC(C)=O)[C@@H](OC(C)=O)[C@H](OC(C)=O)[C@H]2OC(C)=O)[C@@H](OC(C)=O)[C@@H]1OC(C)=O`, the result in assay [1] was inactive. In addition, in assay [2], the Potency result was “inactive”.
For `OCc1ccc(Cl)cc1Cl`, in assay [1], the outcome was inactive. Also, in assay [2], the Potency entry is “inactive”.
On to `Cc1c(C)c2c(c(C)c1OC(=O)c1cccnc1)CC[C@@](C)(CCC[C@H](C)CCC[C@H](C)CCCC(C)C)O2`, for which the outcome in assay [1] was inactive. The Potency entry in assay [2] is “inactive”.
`CCc1cccc(CC)c1NC(=O)CN(CC(=O)O)CC(=O)O`: the result in assay [1] was inactive. In assay [2], the Potency result was “inactive”.
On to `COc1ccc(O)cc1`, for which the outcome in assay [1] was inactive. In addition, the Potency result in assay [2] is “inactive”.
With `N[C@@H](Cc1ccc(O)cc1)C(=O)O`, the compound was classed as inactive in assay [1]. For the same compound, the Potency result in assay [2] was “inactive”.
Consider `COc1ccc(C(=O)N2CCN(CC(=O)N3CCOCC3)CC2)cc1`, for which, in assay [1], the outcome was inactive. Besides, in assay [2], the Potency result was “inactive”.
As for `O=c1[nH]cnc2nc[nH]c12`, the outcome in assay [1] was inactive. In addition, the Potency result in assay [2] is “inactive”.
For the compound `Nc1c2c(nc3c1CCC3)CCCC2`, the outcome in assay [1] was inactive. Moreover, in assay [2], the Potency result was “inactive”.
As for `CNc1c2c(nn1C)CCCC2`, in assay [1], the call was inactive. The Potency result in assay [2] is “inactive”.
For the compound `CCOC(=O)c1cccnc1`, the outcome in assay [1] was inactive. Further, the Potency result in assay [2] is “inactive”.
`NNC(=O)CP(=O)(c1ccccc1)c1ccccc1`: in assay [1], the result was inactive. In addition, the Potency result in assay [2] is “inactive”.
With `COc1ccc(NS(=O)(=O)c2ccc(N)cc2)nn1`, the outcome in assay [1] was inactive. Further, the Potency result in assay [2] was “inactive”.
As for `CCCCC1(COC(=O)CCC(=O)O)C(=O)N(c2ccccc2)N(c2ccccc2)C1=O`, the compound was called inactive in assay [1]. Further, in assay [2], the Potency entry was “inactive”.
Take `Cc1cccc(C(=O)O)c1O`: the compound was classed as inactive in assay [1]. In assay [2], the Potency entry was “inactive”.
Take `O=C(O)c1ccc[n+]([O-])c1`: the compound was called inactive in assay [1]. In assay [2], the Potency result is “inactive”.
With `Cc1ccc(C(C)C)c(O)c1`, the call in assay [1] was inactive. Also, the Potency result in assay [2] is “inactive”.
With `CCCCCCCC(=O)OCC(O)CO` (stereo not given), the result in assay [1] was inactive. For the same compound, the Potency entry in assay [2] was “inactive”.
Regarding `CC(C)C[C@@H](N)C(=O)O`, the call in assay [1] was inactive. The Potency entry in assay [2] was “inactive”.
Regarding `NC(=O)CC[C@@H](N)C(=O)O`, in assay [1], the result was inactive. In assay [2], the Potency result was “inactive”.
As for `O=C(O)Cc1ccc(CCNS(=O)(=O)c2ccc(Cl)cc2)cc1`, the call in assay [1] was inactive. Also, the Potency result in assay [2] is “inactive”.
On to `CC(C)(C)C(=O)OCOC(=O)[C@@H]1N2C(=O)[C@@H](NC(=O)[C@H](N)c3ccccc3)[C@H]2SC1(C)C`, for which the outcome in assay [1] was inactive. Further, the Potency entry in assay [2] was “inactive”.
Take `CCCCCCCCCCCCCCCCN`: the call in assay [1] was inactive. Also, in assay [2], the Potency result is “inactive”.
Take `CCN(CC)C(=O)c1cccc(C)c1`: in assay [1], the compound was classed as inactive. Also, the Potency entry in assay [2] was “inactive”.
For the compound `CC(O)CCCCn1c(=O)c2c(ncn2C)n(C)c1=O` (stereo not given), the outcome in assay [1] was inactive. The Potency result in assay [2] was “inactive”.
Take `Cc1cc(=O)[nH]c(=S)[nH]1`: in assay [1], the result was inactive. Moreover, the Potency result in assay [2] is “inactive”.
On to `COc1ccc(C(=O)NCc2ccc(OCCN(C)C)cc2)cc1OC`, for which, in assay [1], the call was inactive. Also, in assay [2], the Potency result was “inactive”.
`Cc1ccsc1C(=CCCN1CCC[C@@H](C(=O)O)C1)c1sccc1C`: the outcome in assay [1] was inactive. Besides, the Potency result in assay [2] was “inactive”.
For the compound `CN/C(=C\[N+](=O)[O-])NCCSCc1csc(CN(C)C)n1`, in assay [1], the call was inactive. For the same compound, in assay [2], the Potency result was “inactive”.
Take `CC(=O)Nc1cccc(O)c1`: the result in assay [1] was inactive. In assay [2], the Potency result was “inactive”.
On to `Cc1cccc(C)c1NC(=O)CC12CCCN1CCC2`, for which, in assay [1], the call was inactive. Besides, the Potency result in assay [2] was “inactive”.
Turning to `CCCCCCCCCCOc1cc2c(=O)c(C(=O)OCC)c[nH]c2cc1OCC`, the outcome in assay [1] was inactive. Also, in assay [2], the Potency entry is “inactive”.
As to `CCOc1ccc(C(=O)OCCN(CC)CC)cc1`, the compound was called inactive in assay [1]. Besides, the Potency entry in assay [2] is “inactive”.
For the compound `CCCC(O)C(CC)CO` (stereo not given), the compound was classed as inactive in assay [1]. The Potency entry in assay [2] is “inactive”.
In the case of `CCN(CC)CC1CCCCN1CC(=O)N1c2ccccc2C(=O)Nc2cccnc21` (stereo not given), the outcome in assay [1] was inactive. Moreover, the Potency result in assay [2] was “inactive”.
Consider `Cc1c(Cn2ccnc2)c2ccccc2n1CCC(=O)O`, for which the outcome in assay [1] was inactive. The Potency entry in assay [2] was “inactive”.
With `Cc1c(I)c(=O)n(-c2ccccc2)n1C`, the compound was classed as inactive in assay [1]. Besides, in assay [2], the Potency entry is “inactive”.
Regarding `COc1ccccc1Oc1c(NS(=O)(=O)c2ccc(C(C)(C)C)cc2)nc(-c2ncccn2)nc1OCCO`, the compound was called inactive in assay [1]. Besides, in assay [2], the Potency entry was “inactive”.
